Source: PubChem BioAssay (EPA / NIEHS)
Calls of active or inactive are those of the source. Rule for the calls: active = hit-call score of the fitted dose curve at least 0.9, where 1 is the maximum; inactive = score below 0.9.

Experiments:
[1] = ATG_CRE_CIS: Attagene CIS-FACTORIAL HepG2 Assay for human cAMP Responsive Element (CRE) binding protein 3 (AID 2282926); conditions: HepG2 CRE cis-reporter, Attagene multiplexed mRNA; actives raise or lower the signal
Outline: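 Multiplexed transcription-unit reporters transfected into HepG2; 24 h dosing; RT-PCR/capillary electrophoresis fluorescence read-out; bidirectional fit vs DMSO.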

[2] = biological target: CCAAT/enhancer-binding protein beta (Homo sapiens) (UniProt P17676); assay: ATG_C_EBP_CIS: Attagene CIS-FACTORIAL HepG2 Assay for human CCAAT/Enhancer Binding Protein (C/EBP) beta (AID 2282927); conditions: HepG2 Attagene cis-factorial transcription factor reporter; actives raise or lower the signal
Outline: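 Following a 24 h incubation with test chemical, transfected HepG2 cells yielded RNA whose reporter transcripts were quantified by RT-PCR and fluorescent capillary electrophoresis, with DMSO serving as baseline for bidirectional fitting.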

[3] = ATG_CMV_CIS: Attagene CIS-FACTORIAL HepG2 Assay for human CMV (Internal Marker) (AID 2282928); conditions: HepG2 CMV promoter reporter, transcription factor profiling; actives raise or lower the signal;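 note: endpoint acts as a background internal control marker rather than a target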
Outline: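 Cell system: HepG2, transiently transfected multiple reporter units under cis promoters. Exposure: 24 h. Detection: RT-PCR, FAM labeling, HpaI digestion, capillary electrophoresis. Analysis: bidirectional, DMSO baseline.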

[4] = ATG_DR4_LXR_CIS: Attagene CIS-FACTORIAL HepG2 Assay for human Liver X Receptor (LXR), DR4 submotif (AID 2282929); conditions: HepG2 Attagene DR4 cis-reporter, mRNA transcription; actives raise or lower the signal
Outline: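 Fluorescence intensity of labelled reporter cDNA fragments, separated by capillary electrophoresis, gives the signal. HepG2 cells bearing cis-regulated reporter constructs were treated 24 h; activity fitted bidirectionally relative to DMSO negative control.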

[5] = biological target: Aryl hydrocarbon receptor (Homo sapiens) (UniProt P35869); assay: ATG_Ahr_CIS: Attagene CIS-FACTORIAL HepG2 Assay for human Aryl Hydrocarbon Receptor (Ahr) (AID 2282930); conditions: HepG2 AhR cis-factorial reporter transcription; actives raise or lower the signal
Outline: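 Values derive from bidirectional fitting against DMSO negative control. Underlying signal: cis-element reporter mRNA in transiently transfected HepG2, harvested 24 h post-dose and measured by RT-PCR plus capillary electrophoresis.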

[6] = ATG_AP_1_CIS: Attagene CIS-FACTORIAL HepG2 Assay for human Activator Protein 1 (AP-1) (AID 2282931); conditions: HepG2 Attagene cis-factorial AP-1 reporter mRNA; actives raise or lower the signal
Outline: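 Multiplexed HepG2 reporter assay, 24 h dosing. mRNA induction detected by RT-PCR plus capillary electrophoresis. Activity fitted in both directions against DMSO.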

[7] = ATG_AP_2_CIS: Attagene CIS-FACTORIAL HepG2 Assay for human Activator Protein 2 (AP-2) (AID 2282932); conditions: HepG2 AP-2 cis-reporter, Attagene transcription factor profiling; actives raise or lower the signal
Outline: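 HepG2 cells were transiently transfected with multiple cis-promoter reporter transcription units and dosed for 24 h. Reporter mRNA was measured by RT-PCR with capillary electrophoresis fluorescence; bidirectional fits relative to DMSO baseline.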

[8] = ATG_BRE_CIS: Attagene CIS-FACTORIAL HepG2 Assay for human Bone Morphogenetic Protein (BMP) Response Element (BRE) (AID 2282933); conditions: HepG2 BMP response element reporter, Attagene transcription factor profiling; actives raise or lower the signal
Outline: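 Fluorescence-labelled reporter cDNA fragments, separated by capillary electrophoresis, gave the signal for this component of a 52-readout multiplex. HepG2 cells were transfected, exposed to chemicals for 24 h, and compared with DMSO using bidirectional fitting.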

[9] = biological target: Retinoic acid receptor alpha (Homo sapiens) (UniProt P10276); assay: ATG_DR5_RAR_CIS: Attagene CIS-FACTORIAL HepG2 Assay for human Retinoic Acid Receptor Alpha (RARE), DR5 submotif (AID 2282934); conditions: HepG2 Attagene cis-factorial RARE DR5 reporter, mRNA; actives raise or lower the signal
Outline: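 Endpoint fitted in both directions relative to DMSO as negative control. It reflects DR5 cis-element reporter mRNA induction in transiently transfected HepG2 cells, measured 24 h after dosing through RT-PCR and fluorescent capillary electrophoresis.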

[10] = biological target: Transcription factor E2F1 (Homo sapiens) (UniProt Q01094); assay: ATG_E2F_CIS: Attagene CIS-FACTORIAL HepG2 Assay for human E2F Transcription Factor 1 (AID 2282935); conditions: HepG2 Attagene cis-reporter, E2F reporter RNA transcripts; actives raise or lower the signal
Outline: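 HepG2 cells transiently transfected with multiplexed cis-element reporter units, dosed for 24 h. Reporter mRNA measured by RT-PCR, 6-FAM primer-extension labeling, HpaI digestion and capillary electrophoresis; bidirectional fit versus DMSO baseline.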

Chain of Aryl hydrocarbon receptor (Homo sapiens) (P35869 whole entry, looked up): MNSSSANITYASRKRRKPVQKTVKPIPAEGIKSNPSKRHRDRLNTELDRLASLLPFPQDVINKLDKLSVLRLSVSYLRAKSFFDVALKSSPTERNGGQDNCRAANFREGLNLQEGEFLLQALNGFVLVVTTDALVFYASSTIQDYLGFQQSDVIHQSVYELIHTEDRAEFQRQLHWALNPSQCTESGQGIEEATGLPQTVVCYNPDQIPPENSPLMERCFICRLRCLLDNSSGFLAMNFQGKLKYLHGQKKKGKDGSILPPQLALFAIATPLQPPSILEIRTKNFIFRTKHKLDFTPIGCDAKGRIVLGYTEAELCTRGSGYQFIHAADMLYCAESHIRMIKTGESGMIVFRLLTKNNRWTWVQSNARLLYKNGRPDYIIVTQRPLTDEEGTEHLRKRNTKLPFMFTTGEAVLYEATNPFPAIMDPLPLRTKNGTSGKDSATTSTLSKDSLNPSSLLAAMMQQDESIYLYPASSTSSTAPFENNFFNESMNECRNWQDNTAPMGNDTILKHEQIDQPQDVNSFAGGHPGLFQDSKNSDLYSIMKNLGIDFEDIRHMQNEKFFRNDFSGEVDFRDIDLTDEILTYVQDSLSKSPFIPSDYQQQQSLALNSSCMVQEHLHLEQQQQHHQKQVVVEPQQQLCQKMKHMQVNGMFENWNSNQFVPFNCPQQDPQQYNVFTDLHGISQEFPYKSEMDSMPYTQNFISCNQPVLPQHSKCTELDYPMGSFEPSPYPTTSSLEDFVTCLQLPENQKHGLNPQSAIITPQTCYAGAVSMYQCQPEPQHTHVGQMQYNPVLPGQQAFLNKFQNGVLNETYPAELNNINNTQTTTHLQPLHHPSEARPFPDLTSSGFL
Chain of Retinoic acid receptor alpha (Homo sapiens) (P10276 whole entry, looked up): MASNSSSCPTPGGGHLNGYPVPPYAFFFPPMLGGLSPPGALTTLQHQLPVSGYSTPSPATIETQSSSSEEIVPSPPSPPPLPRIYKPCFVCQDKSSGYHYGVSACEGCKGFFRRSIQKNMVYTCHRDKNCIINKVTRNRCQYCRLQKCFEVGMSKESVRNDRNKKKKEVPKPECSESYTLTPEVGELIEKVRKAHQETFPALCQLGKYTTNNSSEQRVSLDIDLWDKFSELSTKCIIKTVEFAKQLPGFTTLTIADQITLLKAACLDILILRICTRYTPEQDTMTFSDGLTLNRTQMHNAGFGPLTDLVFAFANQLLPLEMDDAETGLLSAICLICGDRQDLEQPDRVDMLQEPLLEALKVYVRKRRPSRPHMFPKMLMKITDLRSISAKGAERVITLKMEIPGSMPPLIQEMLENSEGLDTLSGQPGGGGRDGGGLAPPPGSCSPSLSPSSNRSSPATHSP
Chain of CCAAT/enhancer-binding protein beta (Homo sapiens) (P17676 whole entry, looked up): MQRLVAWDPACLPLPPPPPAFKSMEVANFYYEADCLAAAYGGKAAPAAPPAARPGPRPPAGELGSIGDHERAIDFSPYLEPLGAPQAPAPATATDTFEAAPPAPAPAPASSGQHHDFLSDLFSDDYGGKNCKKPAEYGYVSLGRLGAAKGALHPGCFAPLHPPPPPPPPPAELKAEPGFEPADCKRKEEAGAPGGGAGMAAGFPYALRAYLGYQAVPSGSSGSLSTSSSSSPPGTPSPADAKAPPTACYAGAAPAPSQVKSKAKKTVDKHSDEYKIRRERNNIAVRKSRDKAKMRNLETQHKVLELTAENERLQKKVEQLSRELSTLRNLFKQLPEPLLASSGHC
Chain of Transcription factor E2F1 (Homo sapiens) (Q01094 whole entry, looked up): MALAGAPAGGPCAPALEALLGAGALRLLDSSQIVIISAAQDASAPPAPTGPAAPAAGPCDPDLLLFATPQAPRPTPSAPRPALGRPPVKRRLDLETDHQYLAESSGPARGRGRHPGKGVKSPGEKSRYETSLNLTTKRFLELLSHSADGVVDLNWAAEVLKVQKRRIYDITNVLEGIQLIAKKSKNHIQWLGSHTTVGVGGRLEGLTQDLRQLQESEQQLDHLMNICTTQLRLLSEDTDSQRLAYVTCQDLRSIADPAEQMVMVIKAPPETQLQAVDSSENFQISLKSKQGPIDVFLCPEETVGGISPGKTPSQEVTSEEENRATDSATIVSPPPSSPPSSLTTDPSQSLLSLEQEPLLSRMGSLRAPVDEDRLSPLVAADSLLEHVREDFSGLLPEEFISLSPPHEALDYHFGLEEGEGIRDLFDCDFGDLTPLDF

SMILES	outcome [1]	outcome [2]	AC50 [3]	outcome [4]	outcome [5]	outcome [6]	outcome [7]	outcome [8]	outcome [9]	outcome [3]	outcome [10]	AC50 [4]	AC50 [5]	AC50 [6]	AC50 [7]	AC50 [1]
Cc1cc(O)c(Cl)c(C)c1Cl	inactive	inactive	23.9 µM (active)	inactive	inactive	inactive	inactive	inactive	inactive							
O=C(O)CCCCCCCCCC(=O)O	inactive	inactive		inactive	inactive	inactive	inactive	inactive	inactive	inactive	inactive					
CCC(CO)CO	inactive	inactive		inactive	inactive	inactive	inactive	inactive	inactive	inactive	inactive					
Nc1ccc(N=Nc2ccccc2)c(N)n1	inactive	inactive				inactive	inactive	inactive	inactive	inactive	inactive	48.5 µM (active)	23.5 µM (active)			
CCOCC(=O)O	inactive	inactive		inactive	inactive	inactive	inactive	inactive	inactive	inactive						
Cc1ccc(C(C)(C)C)cc1	inactive	inactive		inactive	inactive	inactive	inactive	inactive	inactive	inactive						
CC1=CC[C@H](C(C)C)C=C1	inactive	inactive		inactive	inactive	inactive	inactive	inactive		inactive						
O=C1C(N(CO)C(=O)NCO)N(CO)C(=O)N1CO (configuration not stated)	inactive	inactive		inactive	inactive	inactive	inactive	inactive	inactive	inactive	inactive					
C=C(C)C(=O)OCCOc1ccccc1	inactive	inactive		inactive	inactive	inactive	inactive	inactive	inactive	inactive	inactive					
CCCNC(=O)NS(=O)(=O)c1ccc(Cl)cc1	inactive	inactive		inactive	inactive	inactive	inactive	inactive	inactive	inactive	inactive					
COCC(C)N (configuration not stated)	inactive	inactive		inactive	inactive	inactive	inactive	inactive	inactive	inactive	inactive					
O=S(=O)(O)c1cc(S(=O)(=O)O)c2ccc3c(S(=O)(=O)O)cc(S(=O)(=O)O)c4ccc1c2c43	inactive	inactive		inactive	inactive	inactive	inactive	inactive	inactive	inactive						
C[C@]12CCC(=O)C=C1CC[C@@H]1[C@@H]2C(=O)C[C@@]2(C)[C@H]1CC[C@]2(O)C(=O)CO	inactive	inactive		inactive	inactive	inactive	inactive	inactive	inactive	inactive						
C=CC(C)(CCC=C(C)C)OC(=O)CC(C)C (configuration not stated)	inactive	inactive	75.3 µM (active)		inactive		inactive	inactive	inactive			133 µM (active)		119 µM (active)		
CC(=O)[C@H]1[C@H](C#N)C[C@H]2[C@@H]3CC=C4C[C@@H](O)CC[C@]4(C)[C@H]3CC[C@@]21C	inactive	inactive		inactive	inactive	inactive	inactive	inactive	inactive	inactive	inactive					
CC(C)CCCC(C)CC=O (configuration not stated)	inactive	inactive		inactive	inactive	inactive	inactive	inactive	inactive	inactive	inactive					
C=C(C)[C@H]1CC=C(C)CC1	inactive	inactive		inactive	inactive	inactive	inactive	inactive		inactive						
O=S(=O)(O)c1ccc2cc(O)c(S(=O)(=O)O)cc2c1	inactive	inactive	166 µM (active)			inactive	inactive	inactive	inactive		inactive	60.8 µM (active)	138 µM (active)			
COc1cc(C)ccc1C(C)C	inactive	inactive		inactive	inactive	inactive	inactive	inactive	inactive	inactive	inactive					
COC(=O)c1ccccc1OC	inactive	inactive		inactive	inactive	inactive	inactive	inactive	inactive	inactive						
COC=O	inactive	inactive		inactive	inactive	inactive	inactive	inactive	inactive	inactive	inactive					
Cc1ccc([N+](=O)[O-])cc1S(=O)(=O)O	inactive	inactive		inactive	inactive	inactive		inactive	inactive	inactive	inactive				163 µM (active)	
CC(=O)OCCC1CCCCC1	inactive	inactive		inactive	inactive	inactive	inactive	inactive	inactive	inactive	inactive					
OCCc1ccncc1	inactive	inactive		inactive	inactive	inactive	inactive	inactive	inactive	inactive						
CCC(=O)Oc1ccc(/C(CC)=C(\CC)c2ccc(OC(=O)CC)cc2)cc1		inactive			inactive		inactive	inactive	inactive	inactive		6.03 µM (active)		11.6 µM (active)		25.9 µM (active)
